Experimental data: PubChem BioAssay AID1863 (Southern Research Specialized Biocontainment Screening …, 2009)
Hit rate of the full screen: of about 300,000 compounds, about 480 (0.16%) were called active.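 The calls were made as follows: active = inhibition over 29.93%, a cutoff 3 SD above the screen mean, later confirmed by dose response; inconclusive = inhibition over 29.93% but no dose response follow-up; inactive = inhibition at most 29.93% or unconfirmed.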 Not all results are given here. Results with a measured potency or affinity are listed apart.

Assay: PhoP-dependent GFP reporter repression – Salmonella Typhimurium, primary screen (AID 1863);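 also: 0% = low Mg2+ inducing control and 100% = high Mg2+ repressing control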
Details: S. Typhimurium PhoP-regulated promoter GFP reporter, 4 h; at 50 µM; hits give high values

inhibition, inactive:
CSCCC(NC(=O)c1cccc([N+](=O)[O-])c1)C(=O)OCC(=O)N1CCCC1=O (centres undefined) 1.97%, CCN=C1SC(CC(=O)NC2CCCCC2)C(=O)N1CC (centres undefined) 8.13%, Clc1ccc(C[n+]2cc(-c3ccccc3)n3c2CCCCC3)c(Cl)c1 8.08%, Cc1ccc(C[n+]2cc(-c3ccc(Cl)cc3)n3c2CCC3)cc1 31.5%, Cc1ccc(-c2c[n+](Cc3ccc(Cl)cc3)c3n2CCC3)cc1 -4.34%, Clc1ccc(-c2c[n+](Cc3cccc(Cl)c3)c3n2CCC3)cc1 5.53%, COC(=O)C(C)(C(=O)OC)c1ccc(C(F)(F)F)cc1[N+](=O)[O-] -5.58%, C=CCN1C(=O)C(CC(=O)Nc2ccc(OCC)cc2)N(Cc2ccccn2)C1=S (centres undefined) -2.55%, Cc1ccc(NC(=S)N2CCOCC2)c(C)c1 -0.67%, CN1C(=O)C(O)(CC(=O)c2cccs2)c2ccccc21 (centres undefined) -3.39%, O=C1C(=O)N(CC2CCCO2)C(c2ccccc2[N+](=O)[O-])/C1=C(/O)c1ccccc1 (centres undefined) 2.01%, CC1(C)CC(=O)C2=C(C1)OC(c1ccncc1)C(C#N)=C2N (centres undefined) -4.82%, O=C(NC1CCCCC1)C1CCN(c2cnccn2)CC1 17.7%, O=C(NC(Cc1ccccc1)C(=O)NCc1ccccn1)c1ccco1 (centres undefined) 1.32%, Nc1nc2ccccc2n1CCOc1ccc(Cl)cc1 11.6%, CCn1c(N)nc2ccccc21 5.85%, Cc1ccc(Cn2c(N)nc3ccccc32)cc1 11.5%, Nc1nc2ccccc2n1CCOc1ccc(F)cc1 10.1%, CC(NC(=O)c1ccco1)C(=O)OCC(=O)c1ccc(Cl)s1 (centres undefined) -10.8%, CN1C(C(=O)Nc2ncccn2)=C(O)c2ccccc2S1(=O)=O 5.72%, COc1cc(C(=O)NCc2nnc(SCC(=O)Nc3cc(C)on3)o2)cc(OC)c1OC -1.06%, CCOC(CNC(=O)Cn1nc(Cc2ccncc2)c2ccccc2c1=O)OCC 1.12%, Cc1ccccc1/C=N/Nc1nc2ccccc2[nH]1 -7.4%, CCN(CC)c1ccc(/C=N/Nc2nc(C)cc(=O)[nH]2)c(O)c1 6.35%, COc1ccc(O)c(/C=N/Nc2nc3ccccc3[nH]2)c1 -9.48%, CCN(CC)c1ccc(/C=N/Nc2ccccc2)c(O)c1 7.3%, CC1=C(C(N)=O)C(c2ccccn2)n2nc(SCc3ccccc3)nc2N1 (centres undefined) 1.82%, CCCCSc1nc2c(=O)[nH][nH]c(=O)c2n1Cc1ccccc1 -7.79%, Cc1ccc(NC(=O)NNC(=O)c2ccccc2)cc1 3.02%, C#CCOCCOCCOCCNc1nc(N2CCN(C(=O)CCCCCCCCCCNC(=O)[C@@H](CCSC)n3cc(CCO)nn3)CC2)nc(N2CCN(C(=O)CCCCCCCCCCNC(=O)[C@H]([C@@H](C)CC)n3cc(CCCCN=C(N)N)nn3)CC2)n1 4.22%, C#CCOCCOCCOCCNc1nc(N2CCN(C(=O)CCCCCCCCCCNC(=O)[C@H]([C@@H](C)CC)n3cc(CCCCN=C(N)N)nn3)CC2)nc(N2CCN(C(=O)CCCCCCCCCCNC(=O)[C@H](CCCCN)n3cc(C[C@@H](C)CC)nn3)CC2)n1 21.5%, C#CCOCCOCCOCCNc1nc(N2CCOCC2)nc(N2CCN(C(=O)CCCCCCCCCCNC(=O)[C@H]([C@@H](C)CC)n3cc(CCCCN=C(N)N)nn3)CC2)n1 11.5%, C#CCOCCOCCOCCNc1nc(N2CCN(C(=O)CCCCCCCCCCNC(=O)[C@H](CO)n3cc(CCCSC)nn3)CC2)nc(N2CCN(C(=O)CCCCCCCCCCNC(=O)[C@H](CCCN=C(N)N)n3cc(C[C@@H](C)CC)nn3)CC2)n1 4.93%, C#CCOCCOCCOCCNc1nc(N2CCN(C(=O)CCCCCCCCCCNC(=O)[C@H]([C@@H](C)CC)n3cc(CCCCCN)nn3)CC2)nc(N2CCN(C(=O)CCCCCCCCCCNC(=O)[C@H]([C@@H](C)CC)n3cc(CCCCN=C(N)N)nn3)CC2)n1 11.9%, C#CCOCCOCCOCCNc1nc(N2CCN(C(=O)CCCCCCCCCCNC(=O)[C@H]([C@@H](C)CC)n3cc(CCCCN=C(N)N)nn3)CC2)nc(N2CCN(C(=O)CCCCCCCCCCNC(=O)[C@H](CCCCN)n3cc(C)nn3)CC2)n1 24.6%, Cc1cc(C)nc(-n2nc(C)cc2NC(=O)CNCc2ccccc2)n1 1.3%, COC(=O)c1ccc(COc2ccc(/C=N/Nc3nc(C)cc(=O)[nH]3)cc2)cc1 2.45%, Cc1ccc(N2C(=O)c3cccc4c(Oc5ccccc5[N+](=O)[O-])ccc(c34)C2=O)c(C)c1 -0.66%, CC(=O)c1cccc(S(=O)(=O)N(C)C2CCN(C)CC2)c1 6.64%, COc1cnc(-c2ccccc2)[nH]c1=O 3.46%, COc1cnc(-c2cccc(C(F)(F)F)c2)[nH]c1=O -6.31%, CCN(CC)CCNC(=O)C(=O)Nc1ccc2c(c1)N(S(=O)(=O)c1cccs1)CCC2 0.58%, CC1(C)CC(=O)c2sc(NS(=O)(=O)c3ccc(Cl)cc3)nc2C1 -6.02%, CCn1c(CSc2nnc(-c3ccncc3)n2CCOC)nc2cc(C(=O)O)ccc21 1.32%, CC(C)(C)NCC(O)COc1ccc(Br)cc1 (centres undefined) -5.49%, COc1ccc(NCC(O)COc2ccc(C(C)(C)C)cc2)cc1 (centres undefined) 18.9%, COc1ccc(Nc2cc(C)c3ccccc3n2)cc1 -10.8%, CC(=O)Nc1ccc(Nc2cc(C)c3ccccc3n2)cc1 -1.27%, Cc1ccc(Nc2cc(C)c3ccc(O)cc3n2)cc1C 59.6%, COC(=O)c1cc(Nc2cc(C)c3c(O)cccc3n2)cc(C(=O)OC)c1 1.78%, O=C(Nc1ccccc1)c1cnc(-c2ccccc2)nc1-c1ccccc1 -0.26%, NC(=O)C1CCN(C(=O)CSc2ccccn2)CC1 -5.25%, CCCCCCNC(=O)c1cc(S(=O)(=O)N2CCc3ccccc32)ccc1F -0.27%, O=C(NNCc1ccc(O)cc1)c1ccccc1Cl -5.79%, O=C(Cc1ccccc1)NC(C(=O)O)C(O)c1ccc([N+](=O)[O-])cc1 (centres undefined) 2.69%, O=C(O)CC(Cc1ccc(Cl)cc1)C(=O)Nc1ccc([N+](=O)[O-])cc1 (centres undefined) -6.77%, O=C(O)CC(Cc1ccccc1)C(=O)Nc1ccc([N+](=O)[O-])cc1 (centres undefined) -0.18%, CCOC(=O)C(NC(C)=O)C(O)c1ccc([N+](=O)[O-])cc1 (centres undefined) 4.56%, O=[N+]([O-])c1ccc(C(O)C(CO)NC(=S)Nc2ccccc2)cc1 (centres undefined) -9.91%, NC(CO)C(O)c1ccc([N+](=O)[O-])cc1 (centres undefined) 2.92%, COc1ccc(S(=O)(=O)N2CCCCCC2)cc1N(C)S(=O)(=O)c1ccc(C)cc1 -9.69%, CCCC(=O)N(c1ccc(OCC)cc1)C1C=CS(=O)(=O)C1 (centres undefined) -5.2%, CCOC(=O)c1cn(C2CC2)c2c(F)c(F)c(F)cc2c1=O -6.9%, COC(=O)C(c1cc(OC)c(O)c(OC)c1)(N1CCNC(C)C1)C(F)(F)F (centres undefined) 1.17%, O=C(O)c1cn(C2CCCCC2)c2ccccc2c1=O -3.48%, C[C@@H]1CN(c2c(F)c(N)c3c(=O)c(C(=O)O)cn(C4CC4)c3c2F)C[C@H](C)N1 -7.7%, COC(=O)c1ccc(NC(=O)C(OC)c2ccccc2)cc1 (centres undefined) 5.34%, O=C(NNC(=O)c1ccccc1OCc1ccc(F)cc1)c1ccccc1O 1.71%, COc1cccc(Oc2ccc(S(=O)(=O)N3CCCC3)cc2[N+](=O)[O-])c1 -0.65%, COc1ccc([C@@H]2[C@@H]3C(=O)N(C(C)(C)C)C(=O)[C@@H]3[C@]3(Cc4ccccc4)C(=O)N(c4ccccc4)C(=O)N23)cc1 6.74%, O=C(COc1ccccc1F)NNC(=O)c1ccc2c(=O)n3c(nc2c1)CCC3 -5.21%, CC(CN1CCCCC1)OC(=O)C(C)(c1ccccc1)c1ccccc1 (centres undefined) -9.7%, O=S(=O)(NCC1CCCO1)c1ccc(S(=O)(=O)N(Cc2ccc(F)cc2)Cc2ccco2)cc1 (centres undefined) 2.4%, CCCC(=O)Nc1c2c(nc3ccccc13)N(c1ccccc1)CC2 -4.18%, CCN(CCCCN1C(=O)c2ccccc2C1=O)c1ccc2c(c1)C(=O)N(C)C2=O -8.03%, COc1ccc(-c2cc3ccccc3n2CC(O)Cn2nc(C)cc2C)cc1 (centres undefined) 1.53%, O=C(O)c1cn(-c2ccc(F)cc2)c2cc(Cl)c(F)cc2c1=O 5.58%, O=C(O)c1cn(-c2ccc(N3CCCC3)c(F)c2)c2c(F)c(F)c(F)cc2c1=O -6.63%, O=C(/C=C/c1ccc([N+](=O)[O-])cc1)NCCc1ccccc1 6.48%, O=c1cc(N2CCN(c3ccccc3F)CC2)[nH]c(=O)n1-c1ccc(Br)cc1 -3.95%, Cc1sc2ncnc(N/N=C/c3ccc(O)cc3)c2c1C 11.1%, Cc1sc2ncnc(Nc3ccccc3)c2c1C 8.39%, C/C(=N\Nc1ncc(Cl)cc1Cl)c1ccccn1 9.66%, Cc1sc2ncnc(N/N=C/c3cccc(O)c3)c2c1C -0.11%
